An excerpt weighted towards active compounds, which were near 1.6% of everything screened.
KCNQ2 inh – inhibitors of rat KCNQ2 potassium channel; CHO-K1 KCNQ2, FluxOR thallium flux, 20 min; stronger effect = lower value; B-score at 10 µM; 310,000 tested, 1.1% active; O88943;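 active means fluorescence ratio B-score at most minus 3 library SDs, with starting brightness B-score within 2 library SDs, cut at about -5.5 in these data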
Target sequence (O88943 whole entry, looked up): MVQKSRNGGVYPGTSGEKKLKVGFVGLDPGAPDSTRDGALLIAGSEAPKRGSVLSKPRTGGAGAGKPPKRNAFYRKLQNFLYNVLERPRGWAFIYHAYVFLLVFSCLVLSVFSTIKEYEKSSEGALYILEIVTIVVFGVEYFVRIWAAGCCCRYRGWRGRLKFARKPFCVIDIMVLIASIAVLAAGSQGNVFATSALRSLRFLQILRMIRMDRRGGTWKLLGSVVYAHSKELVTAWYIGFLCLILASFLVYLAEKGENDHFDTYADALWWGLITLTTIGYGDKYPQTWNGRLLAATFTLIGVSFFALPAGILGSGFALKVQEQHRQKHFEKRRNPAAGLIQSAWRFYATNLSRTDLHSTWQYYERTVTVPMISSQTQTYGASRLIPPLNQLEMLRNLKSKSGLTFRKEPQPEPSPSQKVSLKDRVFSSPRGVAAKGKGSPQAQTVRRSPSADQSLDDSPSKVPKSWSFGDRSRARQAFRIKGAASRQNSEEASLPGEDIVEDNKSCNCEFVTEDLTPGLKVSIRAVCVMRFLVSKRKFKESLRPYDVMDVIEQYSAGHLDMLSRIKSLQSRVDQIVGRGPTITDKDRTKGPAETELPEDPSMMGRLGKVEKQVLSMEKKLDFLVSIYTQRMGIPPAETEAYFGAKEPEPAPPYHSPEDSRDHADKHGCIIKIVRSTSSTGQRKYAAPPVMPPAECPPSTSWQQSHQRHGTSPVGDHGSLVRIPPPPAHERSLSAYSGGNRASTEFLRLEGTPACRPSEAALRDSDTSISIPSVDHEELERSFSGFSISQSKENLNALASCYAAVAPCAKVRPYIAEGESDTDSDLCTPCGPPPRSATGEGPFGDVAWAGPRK
KCNQ2 pot – enhances the rat KCNQ2 potassium channel; B-score at 10 µM; O88943; CHO-K1 KCNQ2, FluxOR thallium flux fluorescence; stronger effect = higher value; 310,000 tested, 0.54% active;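 active means fluorescence ratio B-score at least 3 SD of library B-scores, with initial fluorescence B-score within 3 of them, cut at about 5.3 in these data; same plate scores as AID 2156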;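 further: B-score of peak minus minimum over baseline fluorescence ratio after K+ and Tl+ stimulus; positive B-score means potentiation of KCNQ2 with more thallium influx and brighter signal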
Kir21 conf inh – confirmation of mouse Kir2.1 potassium channel inhibitors. shares compounds with KCNQ2 pot. Kir2.1-expressing cells, FluxOR thallium flux fluorescence; stronger effect = lower value. Tl flux remaining, % of negative control (stronger effect = lower value), % at 10 µM. 2,300 tested, 41% active. AID 2032;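 active means Primary-screen hit whose thallium flux fell at least 3 control SD below untreated wells in both duplicates, with normal baseline fluorescence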
HEK293 ctr – counter-screen for Kir2.1 inhibitors: effect in parental HEK293 cells | FluxOR thallium flux fluorescence; 0% = unstimulated blank wells | AID 2105 | 2,300 tested, 19% active | FluxOR signal as % of negative control (100 = no effect), % at 10 µM | shares compounds with KCNQ2 pot;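 active means dye signal at least 3 control SD above or below untreated wells in both duplicates, raw fluorescence within 3, either direction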;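 further: percent is based on the flux ratio of peak minus minimum fluorescence over baseline F0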
CHO-K1 ctr – parental CHO-K1 activity in KCNQ2 potentiator counter-screen. activity increase over 3SD of controls, % at 10 µM. shares compounds with KCNQ2 pot. parental CHO-K1 cells, FluxOR thallium flux fluorescence; zero = vehicle mean+3SD, 100% = vehicle-minus-blank window. 1,200 tested, 43% active;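 active means signal rise of at least 3 SD above the untreated control mean, in both duplicate wells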;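 further: counter screen of KCNQ2 potentiator hits so any rise reflects channel-independent effects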
KCNQ1 pot spec – selectivity of KCNQ2 potentiators: effect on human KCNQ1 | shares compounds with KCNQ2 pot | activation over 3SD threshold, % at 10 µM | CHO KCNQ1 stable, FluxOR thallium flux fluorescence; beyond 3SD, as % of vehicle-control signal | AID 2283 | 1,200 tested, 28% active;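 active means fluorescence ratio rise of at least 3 SD of vehicle wells above their mean, in both replicate wells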
KCNQ2 pot confirm – confirmation of rat KCNQ2 potassium channel potentiators. shares compounds with KCNQ2 pot. CHO-KCNQ2 cells, FluxOR thallium flux fluorescence. potentiation, less the hit threshold, % at 10 µM. 1,200 tested, 68% active;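 active means fluorescence ratio rising 3 SD or more over the vehicle control mean in both replicates, plus primary screen hit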;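 further: peak minus minimum thallium fluorescence divided by baseline after K/Tl stimulus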
Kir2-1 sel – selectivity of KCNQ2 potentiators: effect on mouse Kir2.1 | shares compounds with KCNQ2 pot | HEK293 Kir2.1, FluxOR thallium flux fluorescence | activity over 3SD threshold, % at 10 µM | 1,200 tested, 2% active | AID 2345;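 active means fluorescence ratio rise of at least 3 SD above the vehicle-control mean, seen in both replicates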
KCNQ2 W236L pot – potentiates the retigabine-insensitive rat KCNQ2 W236L mutant channel; CHO KCNQ2-W236L, automated patch clamp current; AID 2558; current increase over 3SD of negative controls (%), stronger effect = higher value, % at 25 µM; 940 tested, 10% active; shares compounds with KCNQ2 pot;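 active means current increase at least 3 SD of the untreated controls above them in both duplicate recordings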
Of the large screens only hits and unclear results are named; the others gave an inactive call (follow-up assays come after a bar, where shown).

COc1ccc(-c2csc(NC(=O)c3ccc(C(C)(C)C)cc3)c2C(=O)O)cc1	KCNQ2 pot 6.5 | Kir21 conf inh inactive | HEK293 ctr inactive | CHO-K1 ctr inactive | KCNQ1 pot spec inactive | KCNQ2 pot confirm inactive | Kir2-1 sel inactive
COc1ccccc1-c1cc(C(=O)N2CCN(c3ccccc3)CC2)no1	none (no result: KCNQ2 pot)
COC(=O)C1=NNC2(c3ccc(Cl)cc3)C(=O)N(c3ccccc3)C(=O)C12 (configuration not stated)	none (no result: KCNQ2 pot)
COc1ccc(NC(C)=O)cc1CNC(=O)CN1CCOCC1	none
CC(C)(C)C1=NN(C(=O)c2ccccc2)C(O)(C(C)(C)C)C1 (configuration not stated)	none (no result: KCNQ2 pot)
Cc1ccc(C)c(C(=O)OCC(=O)N(C)c2ccccc2)c1	none (no result: KCNQ2 pot)
CN(C)c1nc(N(C)C)nc(N(C#N)CN2C(=O)c3ccccc3C2=O)n1	none
COC(=O)C1=C(C)N(Cc2ccccc2)C(=NCc2ccc(OC)cc2)N[C@H]1c1cccc(F)c1	none (no result: KCNQ2 pot) | Kir21 conf inh 26% | HEK293 ctr inactive
CCNC(=S)N1CCc2ccccc2C1	none
CC(C)Cn1c(=O)c(C(=O)NCc2ccccn2)c(O)c2ccccc21	KCNQ2 pot 15 | Kir21 conf inh inactive | HEK293 ctr inactive | CHO-K1 ctr inactive | KCNQ1 pot spec inactive | KCNQ2 pot confirm inactive | Kir2-1 sel inactive
CN(CC(=O)Nc1ccc(F)cc1)C(=O)COC(=O)C1CCN(c2ccc(C(F)(F)F)cn2)CC1	KCNQ2 pot 13.1 | Kir21 conf inh inactive | HEK293 ctr inactive | CHO-K1 ctr 79.3 | KCNQ1 pot spec inactive | KCNQ2 pot confirm 17.6 | Kir2-1 sel inactive | KCNQ2 W236L pot inactive
CC(=O)NCC(=O)OCC(=O)N1c2ccccc2Sc2ccccc21	none
CCC(=O)c1cc(F)c(N2CCN(S(=O)(=O)c3ccc(C)cc3)CC2)cc1C	none
COc1cc(OC)cc(C(=O)NCCOC23CC4CC(CC(C4)C2)C3)c1	none (no result: KCNQ2 pot)
COc1ccc(Cl)cc1NC(=O)NC(C)C	none (no result: KCNQ2 pot)
Cc1ccc2nc(CCCc3nc4ccc(C)cc4[nH]3)[nH]c2c1	none (no result: KCNQ2 pot) | Kir21 conf inh 69.5% | HEK293 ctr inactive
Cc1noc(C(F)(F)F)c1C(=O)NNC(=O)c1ccccc1	none (no result: KCNQ2 pot)
CN(C(=O)c1cccs1)c1ccc(OCC(=O)Nc2ccc(C(=O)O)cc2)cc1	none (no result: KCNQ2 pot)
CCOC(=O)CN(Cc1sccc1C)C(=O)Nc1ccc(OCC)cc1	none
CCN(CC)c1ccc(NC(=O)c2ccco2)c(C)c1	none
Clc1ccc(OCCCNCc2ccccc2)c(Br)c1	none (no result: KCNQ2 pot) | Kir21 conf inh 9.5% | HEK293 ctr 74%
CCOc1ccc(NC(=O)c2ccccc2C(=O)c2ccccc2)cc1OCC	none (no result: KCNQ2 pot)
CC(C)CNC(=O)Cn1c(=O)c2c(ncn2CC(C)C)n(Cc2ccccc2)c1=O	none
CCN(CC)S(=O)(=O)c1cccc(NC(=O)c2ccc(C#N)cc2)c1	none
Cc1ccc(NC(=O)CNC(=O)CC23CC4CC(CC(C4)C2)C3)c(O)c1	KCNQ2 pot 10.2 | Kir21 conf inh inactive | HEK293 ctr inactive | CHO-K1 ctr inactive | KCNQ1 pot spec inactive | KCNQ2 pot confirm 24.7 | Kir2-1 sel inactive | KCNQ2 W236L pot inactive
Nc1cc(-c2ccc(Br)cc2)nn1S(=O)(=O)c1cccc2nsnc12	KCNQ2 pot 6.9 | Kir21 conf inh inactive | HEK293 ctr inactive | CHO-K1 ctr 20 | KCNQ1 pot spec inactive | KCNQ2 pot confirm inactive | Kir2-1 sel inactive
COC(=O)c1cc(=O)n(Cc2cccs2)c(=Nc2ccccc2)s1	none (no result: KCNQ2 pot)
Cc1nn2c(COc3ccc(NC(=O)c4ccccc4Cl)cc3)nnc2c2ccccc12	none (no result: KCNQ2 pot)
COc1cccc(-c2cc(C(=O)Nc3ccc(N(C)C(C)=O)cc3)c3cc(Br)ccc3n2)c1	none (no result: KCNQ2 pot)
Cc1ccc(O)c(C2=NOC(O)(C(F)(F)F)C2)c1 (configuration not stated)	none
Cc1cccc(CC(=O)NC2CCCCCC2)c1	KCNQ2 pot 6.7 | Kir21 conf inh inactive | HEK293 ctr inactive | CHO-K1 ctr inactive | KCNQ1 pot spec inactive | KCNQ2 pot confirm 11 | Kir2-1 sel inactive | KCNQ2 W236L pot inactive
Cc1ccccc1OCCC(=O)OCC(=O)Nc1c(C)nn(-c2ccccc2)c1C	none
O=C(COc1ccc2ccccc2c1)NNC(=O)C(=O)Nc1ccccc1	KCNQ2 pot 12.5 | Kir21 conf inh inactive | HEK293 ctr inactive | CHO-K1 ctr inactive | KCNQ1 pot spec inactive | KCNQ2 pot confirm inactive | Kir2-1 sel inactive | KCNQ2 W236L pot inactive
CCOC(OCC)c1cn(Cc2ccc3c(c2)C(=O)c2ccccc2C3=O)nn1	none
Cc1ccc(NC(=O)CCc2ccc(C)o2)c(Br)c1	none
CCCCn1c(-c2csc(C(C)C)c2)n[nH]c1=S	KCNQ2 pot 8.1 | CHO-K1 ctr inactive | KCNQ1 pot spec 22 | KCNQ2 pot confirm 3.4 | Kir2-1 sel inactive | KCNQ2 W236L pot 40%
CC(C)[C@H](NC(=O)c1ccccc1)C(=O)OCC(=O)NCCc1ccc(F)cc1	none (no result: KCNQ2 pot)
CN1CCC(NCCC(c2ccc(F)cc2)c2ccc(Cl)cc2)CC1 (configuration not stated)	none (no result: KCNQ2 pot) | Kir21 conf inh 55.5% | HEK293 ctr inactive
CCCN(CCC)C(=S)NC(=O)c1ccc(-c2ccccc2)cc1	KCNQ2 pot 14 | Kir21 conf inh inactive | HEK293 ctr 340% | CHO-K1 ctr 26 | KCNQ1 pot spec 3.5 | KCNQ2 pot confirm 38 | Kir2-1 sel inactive | KCNQ2 W236L pot inactive
O=[N+]([O-])c1ccccc1Oc1cnc2ccccc2n1	none
CCn1c(=O)c(C(=O)NCc2cccnc2)c(O)c2ccccc21	none
CCOC(=O)c1sc2ncnc(NCC(c3cccs3)N(C)C)c2c1C (configuration not stated)	KCNQ2 pot 7.72 | Kir21 conf inh inactive | HEK293 ctr 252.5% | CHO-K1 ctr inactive | KCNQ1 pot spec 0.2 | KCNQ2 pot confirm 32.5 | Kir2-1 sel inactive | KCNQ2 W236L pot inactive
CC[n+]1c(/C=C/N(C)c2ccccc2)n(-c2ccccc2)c2ccc(-c3nc4ccccc4s3)cc21	KCNQ2 inh -16 | Kir21 conf inh inactive | HEK293 ctr inactive
CCCC(Oc1ccc(Br)cc1)c1nc2c3cc(OC)c(OC)cc3nc(=S)n2[nH]1 (configuration not stated)	none (no result: KCNQ2 pot)
N#Cc1ccccc1/C=N/Nc1nc(-c2ccccc2)c2cc(Cl)ccc2n1	none
Cc1nn(C)cc1/C=C1\SC(=S)NC1=O	none

Compound activity deposited in PubChem by Johns Hopkins Ion Channel Center.
